From PubChem BioAssay (NCATS)
Results filed as inconclusive are left out. Values without a mark were called inactive. The source made the active and inactive calls. Calls follow the shape of the dose curve; as a rule, active = well fitted cell-killing curve with a large enough effect; inconclusive = small, poorly fitted or top-dose-only effect, or effect the other way; inactive = no such curve, though single readings can be large or run the other way.
Potency is read from the fitted curve at half-maximal effect.

Assay: Quantitative High-Throughput drug screen in 47 multiple myeloma cell lines against the NCATS MIPE library collection: SKMM1_PLB cell viability assay (AID 1919863); also: nearly all actives have a fitted effect of over 35% in size; as to viability: series mostly up to about 46 µM
Settings: SKMM1 myeloma viability, CellTiter-Glo ATP, 48 h; viability: hits give low values
Description: PI: Beverly A. Mock Ph.D.
Laboratory of Cancer Biology and Genetics,
Center for Cancer Research, National Cancer Institute,
National Institute of Health, Bethesda, Maryland
Drug resistance and disease progression are common in multiple myeloma (MM) patients, underscoring the need for new therapeutic combinations. […] We hypothesized that effective combinations would reduce MYC expression and enhance p16 activity. […] These preclinical data identify potentially useful drug combinations for evaluation in drug-resistant MM and reveal potential mechanisms of combined drug sensitivity.
Described herein is the primary MIPE qHTS used to cherrypick compounds. Validated compounds were then further tested for potential synergistic activiy.
[1] Peat TJ, Gaikwad SM, Dubois W, Gyabaah-Kessie N, Zhang S, Gorjifard S, Phyo Z, Andres M, Hughitt VK, Simpson RM, Miller MA, Girvin AT, Taylor A, Williams D, D'Antonio N, Zhang Y, Rajagopalan A, Flietner E, Wilson K, Zhang X, Shinn P, Klumpp-Thomas C, McKnight C, Itkin Z, Chen L, Kazandijian D, Zhang J, Michalowski AM, Simmons JK, Keats J, Thomas CJ, Mock BA. Drug combinations identified by high-throughput screening promote cell cycle transition and upregulate Smad pathways in myeloma. Cancer Lett. 2023 Aug 1;568:216284. doi: 10.1016/j.canlet.2023.216284. Epub 2023 Jun 24. PMID: 37356470; PMCID: PMC10408729.
SEQUENCE No. (e.g., 1, 2, 3, etc.); […] (e.g., Cells, Incubation, Reagent, etc.); VALUE and DESCRIPTION.
1; Cells; 5 uL; white, solid bottom 1536-well Greiner assay plate.
2; Compounds; 23 nL; Kalypsis pin tool (Wako USA) equipped with a 1536-well pin head to transfer to the assay plates.
3; Incubation; 48 hours; 37C incubation.
4; Reagent;5uL; CellTiter Glo (Promega).
5; Detector; 425V; Luminescence; Viewlux PerkinElmer.
NOTES (numbers refer to Sequence numbers above)
1. The cell-based screening methods employed in this study were like those previously published. Briefly, the corresponding myeloma cell lines were screened in 1,536-well plates with 500 cells, 5-uL per well for inhibition of cell viability (assessed by measuring ATP levels with CellTiterGlo).
2. NCATS MIPE 4.0 library of approved and investigational drugs were added using the Kalypsis pin tool. Wells treated with DMSO only for 100% viability and media only for 0% viability were used as controls.
3. The assay plates were covered and incubated for 48 hours in a 37C, 5% CO2 incubator with controlled humidity.
4. After 48 hours, CellTilter-GloTM luminescent substrate mix (Promega) reagent was added to the assay plate and plates we incubated for 5 min at room temperature.
5. Signal was measured as median relative luminescence units on a ViewLux (PerkinElmer) multiplate reader.
[1] Heske CM, Davis MI, Baumgart JT, Wilson K, Gormally MV, Chen L, Zhang X, Ceribelli M, Duveau DY, Guha R, Ferrer M, Arnaldez FI, Ji J, Tran HL, Zhang Y, Mendoza A, Helman LJ, Thomas CJ. Matrix Screen Identifies Synergistic Combination of PARP Inhibitors and Nicotinamide Phosphoribosyltransferase (NAMPT) Inhibitors in Ewing Sarcoma. Clin Cancer Res. 2017 Dec 1;23(23):7301-7311. doi: 10.1158/1078-0432.CCR-17-1121. Epub 2017 Sep 12. PMID: 28899971; PMCID: PMC6636827.
With `CN[C@@H]1CN(c2ccc3c(=O)c(C(=O)O)cn(-c4nccs4)c3n2)C[C@@H]1OC` the Potency was 7.24 µM (active). For `CCC(=C(c1ccc(O)cc1)c1ccc(OCCNC)cc1)c1ccccc1`, the Potency was 20.9 µM (active). `CCCCC(F)(F)[C@@]1(O)CC[C@H]2[C@H](CC(=O)[C@@H]2CCCCCCC(=O)O)O1` showed a viability of 97.7%. In the case of `CNC(=O)c1cc(COc2nnc(Nc3ccc(Cl)cc3)c3ccoc23)ccn1`, the Potency is reported as 23.5 µM (active). Molecule `COc1ccc(-c2nc3ccc(C4=NNC(=O)CC4C)cc3[nH]2)cc1` (stereo not given) has a viability of 101%. `COc1ccc2c(c1)CC[C@H]1[C@@H]2CC[C@]2(C)[C@@H](NCCCCCCN3C(=O)C=CC3=O)CC[C@H]12` showed a viability of 134%. For `CN1N=C(N)c2cn([C@@H]3O[C@H](COP(=O)(O)O)[C@@H](O)[C@@H]3O)c3ncnc1c23`, the Potency was 1.32 µM (active). In the case of `CCC[C@H](N[C@@H](C)C(=O)N1[C@@H]2CCCC[C@H]2C[C@H]1C(=O)O)C(=O)OCC`, the Potency is reported as 18.7 µM (active). In the case of `O=C(O)Cc1cccc(OCCCN(Cc2cccc(C(F)(F)F)c2Cl)CC(c2ccccc2)c2ccccc2)c1`, the Potency is reported as 11.8 µM (active). In the case of `CC(C)c1onc(-c2c(Cl)cccc2Cl)c1COc1ccc(C=Cc2cccc(C(=O)O)c2)c(Cl)c1`, the viability is reported as 113%. Molecule `COc1cc(CNC(=O)CCCCC=CC(C)C)ccc1O` has a viability of 120%. With `C=CC(=O)Nc1cccc(Sc2nc(Nc3ccc(N4CCN(C)CC4)cc3)ncc2Cl)c1` the Potency was 37.2 µM (active). In the case of `CNC(=O)c1cc(Oc2ccc(NC(=O)Nc3ccc(Cl)c(C(F)(F)F)c3)c(F)c2)ccn1`, the Potency is reported as 20.9 µM (active). For `O[C@@H](COc1cccc2ncccc12)CN1CCN(C2c3ccccc3[C@@H]3[C@H](c4ccccc42)C3(F)F)CC1` (stereo not given in full), the Potency was 23.5 µM (active). With `O=C(O)C1=CO[C@@H](O[C@@H]2O[C@H](CO)[C@H](O)[C@H](O)[C@H]2O)[C@@H]2C(CO)=CC[C@H]12` the viability was 118%. In the case of `COc1nc(C)cnc1NS(=O)(=O)c1cccnc1-c1ccc(-c2nnco2)cc1`, the viability is reported as 126%. With `CCN(CC)CCCCNc1nc2cc(Cl)c(Cl)cc2nc1-c1ccc(-c2cccs2)s1` the Potency was 16.6 µM (active). With `O=C1C(CCC(O)c2ccc(F)cc2)C(c2ccc(O)cc2)N1c1ccc(F)cc1` (stereo not given) the viability was 99.3%. Work on `Nc1ncnc2c1ncn2[C@@H]1O[C@H](CO)[C@@H](O)[C@@H]1O` yielded a viability of 106%. `O=C(O)CCC=CCC[C@@H]1[C@H](N2CCCCC2)[C@@H](O)C[C@@H]1OCc1ccc(-c2ccccc2)cc1` showed a viability of 114%. For `CCOC(=O)N1CCN([N+]([O-])=NOc2cc(ON=[N+]([O-])N3CCN(C(=O)OCC)CC3)c([N+](=O)[O-])cc2[N+](=O)[O-])CC1`, the Potency was 4.69 µM (active). For `CN1CCN(c2cccc(Nc3nc4c(-c5ccc(S(C)(=O)=O)cc5)cccn4n3)c2)CC1`, the Potency was 18.7 µM (active). In the case of `CCN1CCC(n2cc(CNc3cc(Cl)c4ncc(C#N)c(Nc5ccc(F)c(Cl)c5)c4c3)nn2)CC1`, the Potency is reported as 5.9 µM (active). In the case of `Cn1c(=O)c(-c2c(Cl)cccc2Cl)cc2cnc(Nc3cccc(C(=O)O)c3)nc21`, the Potency is reported as 2.09 µM (active). In the case of `CCN(CCO)CCCOc1ccc2c(Nc3cc(CC(=O)Nc4cccc(F)c4)[nH]n3)ncnc2c1`, the viability is reported as 116%. For `Clc1ccc(COC(Cn2ccnc2)c2ccc(Cl)cc2Cl)c(Cl)c1` (stereo not given), the Potency was 20.9 µM (active). For `O=C(c1ccc(C(=O)N2CCC(N3CCCC3)CC2)c(Nc2ccccc2)c1)N1CCC(N2CCCC2)CC1`, the Potency was 6.62 µM (active). For `C[C@H]1COC2=C1C(=O)C(=O)c1c2ccc2c1CCCC2(C)C`, the Potency was 14.8 µM (active). With `Cc1nn(Cc2ccccc2Cl)c(C)c1CN(C)CC(O)COc1ccc(Cl)cc1` (stereo not given) the Potency was 3.32 µM (active). For `Cc1cc(OCCCS(C)(=O)=O)cc(C)c1-c1cccc(COc2ccc3c(c2)OC[C@H]3CC(=O)O)c1`, the Potency was 14.8 µM (active). For `CN(C)c1ccc(-c2nc3ncc(Cl)c(N4CCN(CC(=O)Nc5nccs5)CC4)c3[nH]2)cc1`, the Potency was 14.8 µM (active). For `Cc1ccccc1C(=O)c1ccc(Nc2ccc(Br)cc2N)cc1Cl`, the Potency was 16.6 µM (active). For `N#Cc1ccc(Oc2ccc3c(c2)COB3O)cc1`, the viability was 113%. For `O=S(=O)(NCCNCC=Cc1ccc(Br)cc1)c1cccc2cnccc12`, the Potency was 18.7 µM (active). For `CN(C)CC[C@H](CSc1ccccc1)Nc1ccc(S(=O)(=O)NC(=O)c2ccc(N3CCN(Cc4ccccc4-c4ccc(Cl)cc4)CC3)cc2)cc1[N+](=O)[O-]`, the Potency was 18.7 µM (active). In the case of `COc1nccc(-c2c(-c3ccc(F)cc3)ncn2C2CCNCC2)n1`, the Potency is reported as 9.35 µM (active). `CC(C)C[C@@H](N)[C@H](O)C(=O)N[C@H](C(=O)N[C@H](C(=O)N[C@@H](CC(=O)O)C(=O)O)C(C)C)C(C)C` showed a viability of 122%. For `O=C(Nc1ccccc1)Nc1ccc(-c2ccc(C(=O)[C@H]3CCC[C@H]3C(=O)O)cc2)cc1`, the viability was 114%. In the case of `CNC(=O)[C@H](Cc1ccccc1)NC(=O)[C@H](CC(C)C)[C@H](CSc1cccs1)C(=O)NO`, the viability is reported as 98.7%. For `NC1(C(=O)N[C@@H](CCO)c2ccc(Cl)cc2)CCN(c2ncnc3[nH]ccc23)CC1`, the Potency was 5.9 µM (active).
